According to the supplement of paper PMC10849652:
About 7,900 targets were measured; listed, in parts, are those with a hit and a random draw of the rest. About 0.6% of all pairs of compound and target were hits.

What follows are targets tested with c1cn2cc(-c3ccc4cn[nH]c4c3)nc(Nc3ccc(N4CCOCC4)cc3)c2n1 [entospletinib] (assay: log2 fold change, soluble protein after heating vs DMSO (PISA); higher = thermal stabilisation; K562 cells, 10 uM, 30 min; active = over 0.2 and 3.5 SD of the protein, either way, in both replicates (recomputed)).
Outline: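 Soluble protein was quantified by TMTpro 16plex LC-MS/MS after channel sums were equalised. It was obtained as the supernatant after 21,000xg for 90 min from pooled aliquots of K562 cells (2×10^6 cells/mL, 10 μM compound, 30 min) heated for 3 min across 48°C-58°C and extracted in PBS with 0.5% NP-40 at 4°C. Thermal stability values are relative to control samples and come from duplicates. They are given as log2 fold changes.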

Chain of UniProt Q13428 (Q13428 whole entry, looked up): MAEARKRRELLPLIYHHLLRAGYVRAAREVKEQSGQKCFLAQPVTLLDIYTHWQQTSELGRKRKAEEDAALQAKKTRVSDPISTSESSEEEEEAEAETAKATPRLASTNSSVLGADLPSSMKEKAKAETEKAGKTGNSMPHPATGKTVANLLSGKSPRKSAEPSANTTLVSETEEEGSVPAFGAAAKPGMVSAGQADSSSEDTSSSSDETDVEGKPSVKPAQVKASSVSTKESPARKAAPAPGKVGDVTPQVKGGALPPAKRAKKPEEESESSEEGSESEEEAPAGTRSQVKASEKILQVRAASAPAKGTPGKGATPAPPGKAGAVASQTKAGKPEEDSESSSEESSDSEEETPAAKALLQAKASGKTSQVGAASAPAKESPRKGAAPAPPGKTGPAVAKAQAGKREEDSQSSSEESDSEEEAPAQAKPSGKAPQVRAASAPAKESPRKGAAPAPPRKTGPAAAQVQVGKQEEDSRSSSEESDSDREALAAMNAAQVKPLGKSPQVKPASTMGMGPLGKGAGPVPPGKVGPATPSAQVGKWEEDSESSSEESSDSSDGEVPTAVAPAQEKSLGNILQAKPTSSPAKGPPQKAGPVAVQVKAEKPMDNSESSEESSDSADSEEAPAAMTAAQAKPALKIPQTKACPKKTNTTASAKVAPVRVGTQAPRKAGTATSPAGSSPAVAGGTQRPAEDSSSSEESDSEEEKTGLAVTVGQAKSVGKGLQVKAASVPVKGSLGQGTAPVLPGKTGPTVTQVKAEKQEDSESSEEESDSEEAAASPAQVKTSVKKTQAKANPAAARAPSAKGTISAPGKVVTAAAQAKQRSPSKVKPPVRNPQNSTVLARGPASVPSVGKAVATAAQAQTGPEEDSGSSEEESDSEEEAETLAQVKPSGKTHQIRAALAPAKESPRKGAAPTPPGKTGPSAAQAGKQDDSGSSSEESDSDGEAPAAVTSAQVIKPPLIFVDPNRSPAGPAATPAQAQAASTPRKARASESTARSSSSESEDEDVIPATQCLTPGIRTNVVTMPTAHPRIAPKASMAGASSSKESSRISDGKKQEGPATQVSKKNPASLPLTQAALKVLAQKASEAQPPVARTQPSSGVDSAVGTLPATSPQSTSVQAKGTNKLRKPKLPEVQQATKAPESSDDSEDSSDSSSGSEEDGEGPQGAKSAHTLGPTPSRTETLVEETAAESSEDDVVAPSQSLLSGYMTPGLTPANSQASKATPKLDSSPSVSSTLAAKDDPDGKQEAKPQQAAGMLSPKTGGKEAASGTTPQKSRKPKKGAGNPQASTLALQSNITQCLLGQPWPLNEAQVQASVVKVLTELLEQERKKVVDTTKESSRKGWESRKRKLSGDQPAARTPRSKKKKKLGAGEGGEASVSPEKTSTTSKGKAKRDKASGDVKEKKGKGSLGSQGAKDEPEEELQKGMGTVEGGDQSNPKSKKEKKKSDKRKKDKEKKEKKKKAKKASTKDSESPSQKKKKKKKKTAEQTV
Chain of UniProt Q9Y5W9 (Q9Y5W9 whole entry, looked up): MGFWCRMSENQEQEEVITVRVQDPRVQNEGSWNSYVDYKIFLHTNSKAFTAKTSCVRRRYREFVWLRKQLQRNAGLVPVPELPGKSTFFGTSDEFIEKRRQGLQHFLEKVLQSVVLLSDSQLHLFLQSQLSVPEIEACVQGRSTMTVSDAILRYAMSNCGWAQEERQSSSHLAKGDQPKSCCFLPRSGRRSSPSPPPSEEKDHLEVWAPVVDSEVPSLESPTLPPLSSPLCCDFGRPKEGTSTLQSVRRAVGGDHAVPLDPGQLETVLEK
Chain of UniProt P20226 (P20226 whole entry, looked up): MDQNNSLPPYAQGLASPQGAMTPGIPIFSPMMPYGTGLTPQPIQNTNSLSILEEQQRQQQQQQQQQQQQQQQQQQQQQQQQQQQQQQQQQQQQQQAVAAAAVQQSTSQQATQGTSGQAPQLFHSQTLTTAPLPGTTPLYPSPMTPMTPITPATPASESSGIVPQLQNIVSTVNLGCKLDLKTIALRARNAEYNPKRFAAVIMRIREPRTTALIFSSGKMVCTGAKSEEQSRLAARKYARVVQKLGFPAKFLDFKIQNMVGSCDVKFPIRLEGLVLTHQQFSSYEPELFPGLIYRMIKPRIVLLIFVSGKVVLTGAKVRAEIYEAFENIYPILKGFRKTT
Chain of UniProt O76094 (O76094 whole entry, looked up): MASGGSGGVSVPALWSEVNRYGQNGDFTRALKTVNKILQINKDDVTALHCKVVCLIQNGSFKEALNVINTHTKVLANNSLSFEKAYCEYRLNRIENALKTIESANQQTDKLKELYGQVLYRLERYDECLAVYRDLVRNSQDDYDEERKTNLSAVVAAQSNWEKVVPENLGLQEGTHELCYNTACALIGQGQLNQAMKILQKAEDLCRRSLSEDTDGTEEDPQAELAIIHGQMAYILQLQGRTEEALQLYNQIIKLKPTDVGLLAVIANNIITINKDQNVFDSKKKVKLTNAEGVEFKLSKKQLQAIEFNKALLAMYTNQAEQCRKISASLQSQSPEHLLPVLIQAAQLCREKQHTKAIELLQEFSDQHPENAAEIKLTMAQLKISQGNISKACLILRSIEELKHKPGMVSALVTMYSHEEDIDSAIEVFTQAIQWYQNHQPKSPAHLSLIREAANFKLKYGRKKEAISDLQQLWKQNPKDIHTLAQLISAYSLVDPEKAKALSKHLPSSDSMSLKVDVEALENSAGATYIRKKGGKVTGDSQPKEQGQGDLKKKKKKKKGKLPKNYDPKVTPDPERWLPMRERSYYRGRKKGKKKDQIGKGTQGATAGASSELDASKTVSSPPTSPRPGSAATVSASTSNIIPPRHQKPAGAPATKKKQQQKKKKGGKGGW
Chain of UniProt Q96DI7 (Q96DI7 whole entry, looked up): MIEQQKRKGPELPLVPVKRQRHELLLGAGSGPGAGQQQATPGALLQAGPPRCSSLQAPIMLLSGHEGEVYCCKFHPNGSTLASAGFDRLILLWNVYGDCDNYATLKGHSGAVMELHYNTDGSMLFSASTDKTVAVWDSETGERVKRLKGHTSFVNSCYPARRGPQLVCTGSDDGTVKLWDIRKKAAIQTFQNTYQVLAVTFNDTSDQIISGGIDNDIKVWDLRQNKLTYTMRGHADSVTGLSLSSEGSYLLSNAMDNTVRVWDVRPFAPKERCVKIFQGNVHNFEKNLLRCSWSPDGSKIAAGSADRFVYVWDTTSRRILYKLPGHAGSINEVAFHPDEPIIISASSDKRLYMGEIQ
Chain of UniProt Q9BYN0 (Q9BYN0 whole entry, looked up): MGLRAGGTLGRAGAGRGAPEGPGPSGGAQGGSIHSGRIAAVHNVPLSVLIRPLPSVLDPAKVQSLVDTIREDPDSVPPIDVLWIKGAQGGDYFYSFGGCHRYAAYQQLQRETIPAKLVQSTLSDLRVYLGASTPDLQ
Chain of UniProt O75663 (O75663 whole entry, looked up): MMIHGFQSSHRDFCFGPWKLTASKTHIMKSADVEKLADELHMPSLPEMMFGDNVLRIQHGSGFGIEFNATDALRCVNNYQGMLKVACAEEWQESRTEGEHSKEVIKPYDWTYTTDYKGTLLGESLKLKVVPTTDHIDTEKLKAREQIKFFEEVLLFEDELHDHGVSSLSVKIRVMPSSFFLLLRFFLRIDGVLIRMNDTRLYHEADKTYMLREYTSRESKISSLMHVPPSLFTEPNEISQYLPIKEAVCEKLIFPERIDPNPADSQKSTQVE
Chain of UniProt Q9H2K8 (Q9H2K8 whole entry, looked up): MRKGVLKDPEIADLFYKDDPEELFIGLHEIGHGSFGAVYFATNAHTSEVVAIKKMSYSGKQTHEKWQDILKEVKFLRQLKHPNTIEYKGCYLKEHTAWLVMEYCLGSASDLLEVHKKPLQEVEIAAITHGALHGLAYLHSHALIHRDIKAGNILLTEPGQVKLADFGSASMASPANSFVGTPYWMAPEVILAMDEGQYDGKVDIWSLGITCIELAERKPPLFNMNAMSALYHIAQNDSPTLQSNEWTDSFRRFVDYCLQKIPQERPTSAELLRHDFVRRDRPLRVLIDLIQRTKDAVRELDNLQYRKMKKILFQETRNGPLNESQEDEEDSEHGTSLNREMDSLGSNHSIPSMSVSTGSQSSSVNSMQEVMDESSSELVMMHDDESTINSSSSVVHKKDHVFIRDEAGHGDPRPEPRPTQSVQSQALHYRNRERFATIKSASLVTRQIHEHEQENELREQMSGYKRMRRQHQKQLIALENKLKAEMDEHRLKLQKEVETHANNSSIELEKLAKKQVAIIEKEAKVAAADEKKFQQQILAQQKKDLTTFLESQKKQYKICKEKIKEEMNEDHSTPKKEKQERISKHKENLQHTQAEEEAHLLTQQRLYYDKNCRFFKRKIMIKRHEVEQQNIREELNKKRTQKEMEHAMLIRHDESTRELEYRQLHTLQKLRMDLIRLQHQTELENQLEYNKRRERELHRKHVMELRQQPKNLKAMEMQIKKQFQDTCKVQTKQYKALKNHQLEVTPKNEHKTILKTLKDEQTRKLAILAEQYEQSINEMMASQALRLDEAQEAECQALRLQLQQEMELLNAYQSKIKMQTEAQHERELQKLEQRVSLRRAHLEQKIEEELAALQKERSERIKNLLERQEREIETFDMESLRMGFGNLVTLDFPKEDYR
Chain of UniProt P51571 (P51571 whole entry, looked up): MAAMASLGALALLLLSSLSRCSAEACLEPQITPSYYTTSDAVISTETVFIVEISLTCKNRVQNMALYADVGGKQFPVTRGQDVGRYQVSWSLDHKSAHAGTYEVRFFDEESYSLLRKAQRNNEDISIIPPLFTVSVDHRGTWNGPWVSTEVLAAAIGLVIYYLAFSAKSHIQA
Chain of UniProt Q8N5G0 (Q8N5G0 whole entry, looked up): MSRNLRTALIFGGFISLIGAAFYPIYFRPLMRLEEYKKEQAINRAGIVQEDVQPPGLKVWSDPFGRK
Chain of UniProt Q9Y5M8 (Q9Y5M8 whole entry, looked up): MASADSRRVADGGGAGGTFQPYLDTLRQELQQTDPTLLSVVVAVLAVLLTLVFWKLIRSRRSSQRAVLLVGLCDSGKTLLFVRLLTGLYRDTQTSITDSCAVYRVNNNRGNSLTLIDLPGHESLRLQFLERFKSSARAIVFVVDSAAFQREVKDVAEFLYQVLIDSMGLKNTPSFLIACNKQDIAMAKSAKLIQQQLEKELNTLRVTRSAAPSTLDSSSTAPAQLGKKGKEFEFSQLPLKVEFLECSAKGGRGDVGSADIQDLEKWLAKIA

log2 fold change, active:
SLC39A11 (UniProt Q8N1S5) -0.458

log2 fold change, inactive:
SMIM20 isoform 2 (UniProt Q8N5G0) 0.008
SNX15 (UniProt Q9NRS6) 0.124
SRPRB (UniProt Q9Y5M8) -0.052
SMARCAD1 isoform 2 (UniProt Q9H4L7) -0.008
TBP (UniProt P20226) 0.012
SUCLA2 (UniProt Q9P2R7) -0.048
TAOK3 (UniProt Q9H2K8) -0.016
SREBF1 isoform 4 (UniProt P36956) 0.015
SNX11 (UniProt Q9Y5W9) 0.135
STAT5B (UniProt P51692) -0.053
SNRNP40 (UniProt Q96DI7) -0.025
TARBP1 (UniProt Q13395) 0.043
TIPRL (UniProt O75663) 0.018
STK25 (UniProt O00506) -0.104
TFRC (UniProt P02786) 0.022
TBC1D20 isoform 3 (UniProt Q96BZ9) -0.065
TBC1D24 (UniProt Q9ULP9) 0.004
SQSTM1 (UniProt Q13501) 0.02
SRXN1 (UniProt Q9BYN0) -0.079
TCOF1 isoform 4 (UniProt Q13428) 0.001
TARS2 (UniProt Q9BW92) -0.072
TBCD (UniProt Q9BTW9) -0.03
STIM1 (UniProt Q13586) 0.003
TK1 (UniProt P04183) -0.012
STK26 (UniProt Q9P289) -0.022
SRP68 (UniProt Q9UHB9) 0.091
SSB (UniProt P05455) -0.051
TCOF1 isoform 6 (UniProt Q13428) -0.006
SUPT5H (UniProt O00267) 0.031
SRP72 (UniProt O76094) 0.052
TAF9 (UniProt Q16594) -0.042
SRC isoform 2 (UniProt P12931) 0.02
SNW1 (UniProt Q13573) 0.087
SSR4 (UniProt P51571) -0.021
